Screens: PubChem, National Center for Advancing Translational Sciences (NCATS)
A selection: hits, their analogues and other compounds. The true share with any hit is near 7.4%.
TSHR ag: agonists of human thyroid stimulating hormone receptor. Potency, µM (top dose mostly 57.1 µM), usual class: activators. AID 926. P16473. 73,000 compounds, 0.48% hits. HEK293-CNG-TSHR cells (CNG channel as cAMP sensor), membrane potential dye, cAMP; active means well fitted activation curve with a large enough effect in the main read-out, with a control signal flat, not every such curve was filed as active; inconclusive means small, poorly fitted or top-dose-only effect, or a change in a side signal; inactive means no such curve, though single readings can be large or run the other way; reference of the percent scale not stated here;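 further: the control signal comes from parental cells without the receptor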
Target sequence (P16473 whole entry, looked up): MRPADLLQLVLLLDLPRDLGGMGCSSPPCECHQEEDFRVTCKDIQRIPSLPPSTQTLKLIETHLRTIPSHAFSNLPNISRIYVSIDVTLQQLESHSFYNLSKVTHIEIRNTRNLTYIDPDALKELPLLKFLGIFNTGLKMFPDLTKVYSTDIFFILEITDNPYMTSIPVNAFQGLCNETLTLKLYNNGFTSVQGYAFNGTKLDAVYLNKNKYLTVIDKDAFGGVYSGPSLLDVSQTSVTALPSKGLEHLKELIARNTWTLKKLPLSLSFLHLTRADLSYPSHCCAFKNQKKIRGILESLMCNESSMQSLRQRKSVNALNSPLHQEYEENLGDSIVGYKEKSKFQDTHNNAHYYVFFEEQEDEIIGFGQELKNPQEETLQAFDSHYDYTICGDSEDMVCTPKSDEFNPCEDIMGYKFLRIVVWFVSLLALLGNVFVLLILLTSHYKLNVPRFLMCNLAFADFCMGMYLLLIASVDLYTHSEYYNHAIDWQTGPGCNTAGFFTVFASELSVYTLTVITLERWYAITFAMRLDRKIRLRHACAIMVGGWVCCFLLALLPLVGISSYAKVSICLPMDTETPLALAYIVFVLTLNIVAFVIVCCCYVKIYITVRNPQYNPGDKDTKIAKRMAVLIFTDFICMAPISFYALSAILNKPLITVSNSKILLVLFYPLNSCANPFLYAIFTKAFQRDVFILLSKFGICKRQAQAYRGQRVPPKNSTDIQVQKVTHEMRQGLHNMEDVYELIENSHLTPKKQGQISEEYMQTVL
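HEK 293 cells stably expressing TSHR and a cAMP-gated CNG channel; parental CNG-only cells as counterscreen. Cells preloaded 60 min with membrane potential dye plus 100 uM RO 20-1724, then compound 30 min; fluorescence read at 590 nm.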
ERK AVP inh: blocks ERK signaling stimulated by vasopressin. HEK293-V1b, vasopressin-stimulated pERK AlphaScreen. Potency, µM (titrated, usually from 57.5 µM), usual class: inhibitors. 72,000 compounds, 0.99% hits; further: nearly all actives have a fitted effect of over 55% in size
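Overnight-seeded V1b-HEK293 cells in 1% FBS got compound, then vasopressin (25 nM final, 5 min, 37C), then lysis buffer. AlphaScreen detection of phospho-ERK; activity normalized to basal and full-stimulation controls.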
Tau filament bind: binds recombinant human tau filaments. P10636. recombinant tau filaments, thioflavin S fluorescence, 15 h; filaments grown with octadecylsulfate alongside compound. Potency, µM (top dose mostly 57.1 µM). 71,000 compounds, 2% hits. AID 596;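 further: actives lower thioflavin S fluorescence by blocking filaments or displacing dye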
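Quantitative HTS: thioflavine S signal from ODS-induced tau filaments, excited at 450 nm, emission 510 nm. Conditions: 1 uM tau, 30 uM ODS, 15 h at 37 C, pH 7.4.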
CRE-bla Fsk: CRE-bla signaling modulation under forskolin stimulation. CHO CRE-bla reporter (cAMP response element driving beta-lactamase), forskolin EC10, beta-lactamase ratio. Potency, µM (titrated, usually from 38.2 µM), actives largely listed as activators. 71,000 compounds, 2.5% hits. AID 662; active means well fitted activation curve with a large enough effect in the signal ratio, with a control signal flat, not every such curve was filed as active; inconclusive means small, poorly fitted or top-dose-only effect, or effect the other way, or a change in a side signal; the % refers to the signal ratio
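Beta-lactamase reporter under a cAMP responsive element in CHO cells; compounds tested in titration series against EC10 NKH 477, 3 h at 37 °C. Read-out: CCF4 FRET ratio 460nm/530nm (excitation 405nm) giving %Activity, fitted to AC50.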
HEK293 cAMP cs: raises cAMP in parental HEK293 cells, TSHR agonist counter-screen. Potency, µM (doses to about 57.1 µM), usual class: activators. parental HEK293 CNG cAMP sensor, membrane potential fluorescence. 73,000 compounds, 2.5% hits; further: nearly all actives have a fitted effect of over 55% in size
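Parental HEK 293 cells stably expressing a cAMP-gated CNG channel were loaded with membrane potential dye containing 100 uM RO 20-1724 for 60 min. Compound added for 30 min; depolarization read as fluorescence intensity at 590 nm.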
Numbers stand for hits; - = inactive; ? = inconclusive; . = no result given; ! = a repeat was not active; [ ] = dose if it differs, or a comment. Unless noted, the call rests on the fitted dose curve; in most records, active means well fitted curve in the direction sought with a large enough effect; inconclusive means small, poorly fitted or top-dose-only effect, or another doubt; inactive means no such curve, though single readings can be large; an effect the other way counts as inactive or inconclusive.

SMILES	TSHR ag	ERK AVP inh	Tau filament bind	CRE-bla Fsk	HEK293 cAMP cs
O=C(NCc1ccco1)c1ccc(CS(=O)(=O)Cc2ccc(Cl)cc2)o1	-	-	-	?	-
COc1ccc(-c2nc3cnc(N4CCOCC4)nc3n(C[C@H]3CCCO3)c2=O)cc1	-	?	-	?	-[2.29 µM]
O=C(Nc1ccccc1)C1CC2CCCC(C1)C2=O (configuration not stated)	-	-	-	-	-
CC(C)CO/N=C1/C[C@@H](O)[C@@H](O)[C@@H]2[C@@H]3C(=O)N(Cc4ccccc4)C(=O)[C@H]3CC[C@H]12	?	-[11.5 µM]	.	.	?
CCn1nc(C(=O)OCc2c(C)noc2C)c2ccccc2c1=O	-[11.4 µM]	-	-	10µM	-
CSc1ccc(C2NC(=O)c3c(sc4c3CCN(C)C4)N2)cc1 (configuration not stated)	-	-	?	-	-
CCOC(=O)c1c(C)n(OCc2ccccc2)c2ccc3nonc3c12	?	-	-	10µM	10µM
CC1=CC(=O)C2=C(C)CC[C@@H]3[C@H](OC(=O)[C@H]3C)[C@H]12	-	.	?	?	-
O=c1cc(-c2c(F)c(F)c(F)c(F)c2F)oc2c(F)c(F)c(F)c(F)c12	-[11.4 µM]	?	16µM	?	-
COc1ccc(C(=N/O)/C(=N/O)c2ccc(OC)cc2)cc1	-	-	-	-	-
C[C@@]12C=CC(=O)C=C1CC[C@H]1[C@H]3CC[C@](O)(C(=O)CO)[C@]3(C)CC(=O)[C@@H]12	-	-	-	-	-
N#Cc1nc(Cc2ccccc2)oc1N1CCN(c2ccccc2)CC1	?	25.1µM	-	-	?
COc1cccc(/C=N/n2c(-c3ccco3)nc3ccccc3c2=O)c1	?	-	-	?	15.8µM
CCOC(=O)c1cc(C#N)c(SCc2ccc(C#N)cc2)nc1C	?	-	-	?	32µM
c1ccc(Cc2nn3c(COc4ccccc4)nnc3s2)cc1	-	-	-	-	-
COc1ccc(-c2nnc3sc(COc4ccc(C)cc4)nn23)cc1	?	-	-	-	20µM
COC(=O)c1[nH]c2cc(OC)c(OC)cc2c1NC(=O)c1cccc(OC)c1	?	-	-	10µM	-
CCCCC(c1nnnn1CCOC)N1CCN(c2cccc(OC)c2)CC1 (configuration not stated)	?	-	13µM	-	?
O=c1[nH]c(SCc2cc(=O)n3ccccc3n2)nc2c1CCC2	-[11.4 µM]	-	-	?	-
CCc1c(C)nc(Nc2nc(C)c3cc(OC)ccc3n2)[nH]c1=O	-	-	-	?	-
O=c1/c(=C\c2ccc3c(c2)OCO3)sc2n1CCCN=2	-	10µM	-	-	-
COC(=O)Nc1nc2ccc(C(=O)c3ccccc3)cc2[nH]1	-	-	-	10µM	-
O=C(Nc1cccc(S(=O)(=O)C(F)F)c1)c1ccc(Cl)c(S(=O)(=O)N2CCOCC2)c1	.	13µM	-	?	-
Cc1cccc(-c2nnc(SCc3nc4ccccc4[nH]3)n2Cc2ccco2)c1	?	-	-	2.51µM	12.6µM
CCN(CC)c1ccc(-n2cc3c(=O)n(C)c(=O)n(C)c3c2)cc1	-	-	?	10µM	-
SMILES	TSHR ag	ERK AVP inh	Tau filament bind	CRE-bla Fsk	HEK293 cAMP cs
OC[C@@H]1O[C@@H](n2cnc3c(NC4CCCCC4)ncnc32)[C@@H](O)[C@H]1O	.	-	-	-	-
Cc1ccc([C@@]2(C)CC/C(=N/N=C3\CC[C@](C)(c4ccc(C)c(C)c4)c4cc(C)c(C)cc43)c3cc(C)c(C)cc32)cc1C	-[11.4 µM]	-[11.5 µM]	-[11.4 µM]	-[7.6 µM]	-[11.4 µM]
COc1cccc(Nc2ncc3nc(-c4cccs4)c(=O)n(Cc4cccs4)c3n2)c1	-	-	-	?	-
NCCCCC(N)C(=O)NC(Cc1ccc(O)cc1)C(=O)NC(CCCCN)C(=O)O (configuration not stated)	.	-	.	.	.
O=c1c2c3nc4ccccc4nc3n(-c3cccc(F)c3)c2ncn1Cc1ccc2c(c1)OCO2	-	-	3.16µM	?	-
COc1ccc(-c2nc3cnc(N4CCN(C)CC4)nc3n(C3CC3)c2=O)cc1	?	-	-	?	?
O=C(NC1CCN(Cc2ccccc2)CC1)C1CCCN(S(=O)(=O)c2cccc3nonc23)C1 (configuration not stated)	-	-	15.8µM	-	-
O=C(O)CCNc1ccccc1C(=O)O	-[11.4 µM]	-[11.5 µM]	-[11.4 µM]	-[7.6 µM]	-[11.4 µM]
CO[C@@H]1/C=C\CC(=O)N2CCC[C@@H]2C(=O)OC[C@H](C)C(=O)OC[C@H]1C	-[11.4 µM]	-[11.5 µM]	.	.	-[11.4 µM]
O=C(O)C[C@@H](C(=O)O)C1c2ccccc2-c2ccccc21	?	-[11.5 µM]	-[11.4 µM]	-[7.6 µM]	?
CN1CCN(CCCN2c3ccccc3Sc3ccc(C(F)(F)F)cc32)CC1	-[11.4 µM]	25µM!	?	-[7.6 µM]	-[11.4 µM]
COc1ccc(-n2c(/C=C(\C)O)nc(=O)c3c(C)cc(C)nc32)cc1	?	-	-	-	25µM
COC(=O)c1ccc(-n2nnnc2SCc2ccccc2OC)cc1	?	-	-	?	16µM
CN1CCN(c2ncc3nc(-c4cn(C)c5ccccc45)c(=O)n(-c4ccccc4)c3n2)CC1	-	-	-	?	-
c1cncc(CNc2nc(-c3ccoc3)nc3ccccc23)c1	-	?	?	?	-
CCOC(=O)c1c(CN2CCCCC2)n(C)c2cc(Br)c(OC)cc12	?	-	-	10µM	?
Nc1nc2ccc(OC(F)(F)F)cc2s1	-	-	-	13µM!	-
CCNc1ncc2nc(-c3cn(C)c4ccccc34)c(=O)n(CCC#N)c2n1	-	-	-	4µM	-[2.29 µM]
C=CCn1c(SCc2ccc(C#N)cc2)nnc1-c1cccc(OC)c1	?	-	-	-	3.16µM
Nc1nc(-c2cccs2)cs1	-[11.4 µM]	-[11.5 µM]	-[11.4 µM]	-[7.6 µM]	-[11.4 µM]
CCOC(=O)c1ccc(NC(=O)CCc2nc(-c3cccc(C)c3)no2)cc1	-[11.4 µM]	25µM	-	-	-
COCCn1nnnc1C(c1ccc(OC)cc1OC)N1CCN(c2ccccc2F)CC1 (configuration not stated)	?	-	-	-	25µM
O=C(NCc1ccco1)c1cc2cc3ccc(Cl)cc3nc2o1	-	-	-	2µM	-
Cc1ccccc1NC(=O)c1nc[nH]c1C(=O)NCc1ccccc1	-	25µM	-	13µM	-
COc1nnc(-c2ccc(N3CCOCC3)c(NC(=O)c3ccco3)c2)c2ccccc12	-	-	-	2µM	-
CCN(CC)CCC[C@H](C)Nc1c2ccc(Cl)cc2nc2ccc(OC)cc12	-	-	.	?	-
